Measurements reported in PubChem BioAssay (NCATS).
Active and inactive are the calls of the source. Calls come from the whole dose curve.

Tests used:
Assay in all cases: Confirmatory Screen for Target Class Profiling of Small Molecule Inhibitors of Methyltransferases (AID 1745852); for activity change, negative = inhibition: % is set by controls: 0 for no effect and ±100 for the full control effect
[1] = molecular target: Catechol O-methyltransferase (Homo sapiens) (UniProt P21964); details: MTase-Glo luminescence, SAH detection, recombinant enzyme; measured here: COMT max response; stronger effect = lower value
[2] = molecular target: Guanidinoacetate N-methyltransferase (Homo sapiens) (UniProt Q14353); details: MTase-Glo luminescence, SAH detection, recombinant enzyme; activity change, negative = inhibition: at 57.3 µM (top of the series) unless noted; series mostly up to 57.3 µM
[3] = molecular target: Nicotinamide N-methyltransferase (Homo sapiens) (UniProt P40261); details: MTase-Glo luminescence, SAH detection, recombinant enzyme; measured here: NNMT max response; stronger effect = lower value
[4] = molecular target: Phenylethanolamine N-methyltransferase (Homo sapiens) (UniProt P11086); details: MTase-Glo luminescence, SAH detection, recombinant enzyme; measured here: PNMT max response; stronger effect = lower value
Potency is the fitted concentration of half-maximal effect.

Chain of Nicotinamide N-methyltransferase (Homo sapiens) (P40261 whole entry, looked up): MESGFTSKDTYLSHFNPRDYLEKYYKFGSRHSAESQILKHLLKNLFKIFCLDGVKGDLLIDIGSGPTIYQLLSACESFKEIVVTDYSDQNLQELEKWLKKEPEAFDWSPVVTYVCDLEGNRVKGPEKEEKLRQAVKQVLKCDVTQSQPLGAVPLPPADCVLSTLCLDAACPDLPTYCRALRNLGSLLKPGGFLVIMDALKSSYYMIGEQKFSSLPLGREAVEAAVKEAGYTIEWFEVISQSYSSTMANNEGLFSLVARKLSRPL
Chain of Catechol O-methyltransferase (Homo sapiens) (P21964 whole entry, looked up): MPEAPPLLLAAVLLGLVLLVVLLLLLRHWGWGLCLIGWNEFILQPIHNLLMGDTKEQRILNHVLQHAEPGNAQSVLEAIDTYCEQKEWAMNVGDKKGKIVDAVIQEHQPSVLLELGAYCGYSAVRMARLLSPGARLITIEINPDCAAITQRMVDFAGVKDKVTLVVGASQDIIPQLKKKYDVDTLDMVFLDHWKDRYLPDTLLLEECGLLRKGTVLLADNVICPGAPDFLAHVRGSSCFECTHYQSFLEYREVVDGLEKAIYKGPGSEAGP
Chain of Phenylethanolamine N-methyltransferase (Homo sapiens) (P11086 whole entry, looked up): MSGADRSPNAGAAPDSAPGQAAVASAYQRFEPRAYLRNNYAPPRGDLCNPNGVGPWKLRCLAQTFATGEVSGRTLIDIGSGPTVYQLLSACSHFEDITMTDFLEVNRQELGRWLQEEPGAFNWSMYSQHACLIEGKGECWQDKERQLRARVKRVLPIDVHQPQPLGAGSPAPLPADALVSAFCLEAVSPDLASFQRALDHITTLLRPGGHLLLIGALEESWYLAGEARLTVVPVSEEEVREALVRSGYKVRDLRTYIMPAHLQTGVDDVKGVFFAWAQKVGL

SMILES | activity [1] [%] | activity change, negative = inhibition [2] | activity [3] [%] | activity [4] [%] | Potency [2]
CN(C)c1nc2c(c(N3C[C@@H](CN4CCCC4)[C@@H](CO)C3)n1)CCCC2 | 4.35 | 2.26% | 3.39 | 3.79 | 
Cn1ncc2c(N3CCN(S(N)(=O)=O)CC3)nc(C3CCCC3)nc21 | -8.84 | -4.64% | -39.7 | -18 | 
Cn1cc(CN2CCCC(COc3ccccc3C(=O)N3CCCCC3)C2)c2ccccc21 (stereo not given) | 6.44 | 7.22% | 4.53 | 3.6 | 
O=C(CCc1nnc2n(CCc3ccccc3)c(=O)c3ccccc3n12)N1CCN(c2ccccc2)CC1 | 0 | 0% | -41 | 0.144 | 
CCCC1c2cccn2CCN1C(=O)Nc1ccc(Br)cc1F (stereo not given) | -8.21 | -4.98% | -17 | -10.2 | 
c1ccc(CNc2cc(-c3cc(N4CCCCC4)ncn3)c3cc[nH]c3n2)nc1 | -16.9 | -13.9% | -28.9 | -32 | 
CCCC1c2cccn2CCN1C(=O)Nc1ccccc1C(F)(F)F (stereo not given) | -12.1 | -8.26% | -18.7 | -13.3 | 
O=C(Nc1ccc2c(N3CCCC3)ncnc2c1)c1cc(F)ccc1Cl | -8.67 | -7.52% | -15.4 | -17.8 | 
O=C(NCCc1ccccc1)c1ccc(CN2C(=O)CCn3nc(-c4ccccc4)cc32)cc1 | -6.47 | 0.906% | -28.8 | -5.57 | 
CCc1ccc(NS(=O)(=O)c2ccc3c(c2)n(C)c(=O)n3C)cc1 | 4.08 | 0% | -40.6 | -1.22 | 
CCN(CC)CCNC(=O)CCc1nnc2n(Cc3ccc(Cl)cc3)c(=O)c3ccccc3n12 | 2.48 | 0% | -12.4 | 0 | 
CCCn1c(=O)c2ccccc2n2c(=O)n(CC(=O)c3cc(C)ccc3C)nc12 | 1.84 | 0% | -36.8 | -0.0841 | 
CCN(CC)CCCNC(=O)CCc1nnc2n(Cc3ccc(F)cc3)c(=O)c3ccccc3n12 | 2.05 | 0% | -4.75 | 1.85 | 
CCN(CC)CCCNC(=O)CCc1nnc2n(CCc3ccccc3)c(=O)c3ccccc3n12 | -3.69 | -1.16% | -11.7 | 2.52 | 
O=C(NCc1cccc(Cl)c1)c1sc(=S)n2c1[nH]c(=O)c1cc3c(cc12)OCO3 | -21.3 |  | -63.2 | -39.9 | 27.1 µM (active)
Cc1noc(C)c1-c1cc(-c2ccc(CN(C)C)cc2)cn2cncc12 | -2.27 | -8.74% [at 85.7 µM] | -10.7 | -3.78 | 
COc1ccc(-c2nc3ccccc3[nH]2)cc1 | -76.2 |  | -74.3 | -79.7 | 15.2 µM (active)
Cc1ccccc1-c1[nH]nc2ncc(-c3c(C)noc3C)nc12 | -14.4 | -10.5% [at 85.7 µM] | -31.8 | -28.1 | 
CCn1cc(CN2CCCC23CCN(c2cc(C)nc4ccccc24)CC3)c(C)n1 | 3.11 | 4.01% | -3.44 | 6.12 | 
CCCNc1cc(N2CCC(CCC(=O)NCCN3CCCCCC3)CC2)ncn1 | 7.42 | 8.04% | -8.06 | 0.426 | 

SMILES | activity [1] [%] | activity change, negative = inhibition [2] | activity [3] [%] | activity [4] [%] | Potency [2]
CCN(CCc1nc2ccc(C)cc2[nH]1)C(=O)c1ccccc1C1CCNC1 (stereo not given) | 6.01 | 8.24% | 7.78 | 8.18 | 
CCCC1c2cccn2CCN1C(=O)Nc1ccc(Br)c(C)c1 (stereo not given) | -4.66 | -2.02% | -7.57 | -6.57 | 
O=C(CCc1nnc2n(CCc3ccccc3)c(=O)c3ccccc3n12)N1CCN(C2CCCCC2)CC1 | 0 | 0% | -47.4 | 0.426 | 
CC1CCN(CCCNC(=O)CCc2nnc3n(Cc4ccc(F)cc4)c(=O)c4ccccc4n23)CC1 | -10.3 | -2.12% | -14.9 | -5.49 | 
Cc1ccc(Cn2c(=O)c3ccccc3n3c(CCC(=O)NCCCN4CCN(C)CC4)nnc23)cc1 | -2.75 | -1.36% | -12.5 | 3.42 | 
CCCC1c2cccn2CCN1C(=O)Nc1ccccc1Cl (stereo not given) | 2 |  | -4.51 | 1.09 | inactive
CCCc1sc(NC(=O)C[C@H]2NC(=O)c3ccccc3NC2=O)nc1C(=O)OC | 4.16 | 2.83% | -4.71 | 3.73 | 
N#Cc1cc(CN2CCCC(C(=O)Nc3cccc(-c4ccc(F)cc4)c3)C2)c[nH]1 (stereo not given) | -4.34 | -9.38% | -14.2 | -5.67 | 
COc1cccc(NC(=O)Cn2c(=O)oc3cc(S(=O)(=O)N4CCCCC4C)ccc32)c1 (stereo not given) | 0.845 | -1.86% | -2.27 | -70.8 | 
CCOc1c(CN(C)C(=O)Cn2cccc(OC)c2=O)cccc1OC | 0.499 | -5.47% | -3.91 | 0.0949 | 
CC1(C(=O)NC2CCCCC2)Cn2c(c(-n3cccc3)c3ccccc32)C(=O)N1Cc1ccccn1 (stereo not given) | 0 | 0% | -45.4 | 2.72 | 
CCc1cccc(NC(=O)Cn2c(=O)oc3cc(S(=O)(=O)N4CC(C)CC(C)C4)ccc32)c1 (stereo not given) | 3.4 | 0% | -6.52 | -59.2 | 
CCN(CC)Cc1cnc2c(C(=O)N3CCCN4CCC[C@H]4C3)cnn2c1 | -42.2 | 7.01% | 12.3 | 8.45 | 
COc1cccc([C@H]2Nc3ccc(S(=O)(=O)Nc4ccc(C)cc4C)cc3[C@H]3C=CC[C@H]32)c1 | -17.4 |  | -21.2 | -27.1 | 27.1 µM (active)
COc1ccc(CCNC(=O)c2ccc3c(=O)[nH]c4c(C(=O)NC5CCCC5)sc(=S)n4c3c2)cc1OC | -35.3 |  | -49.2 | -23 | 24.1 µM (active)
CCc1cccc(NC(=O)Cn2c(=O)oc3cc(S(=O)(=O)N4CCCCC4)ccc32)c1 | 1.79 | 0% | -2.82 | -33.8 | 
CCC1Oc2ccc(NS(=O)(=O)c3ccc(Cl)cc3)cc2CN(Cc2ccc(F)cc2)C1=O (stereo not given) | -6.43 | -14.3% | -24.1 | -6.42 | 
COc1ccc(-c2nc3ccncc3[nH]2)cc1 | -92.6 |  | -106 | -86.1 | 12.4 µM (active)
O=C(NCc1ccc2c(c1)OCO2)c1sc(=S)n2c1[nH]c(=O)c1ccc(Cl)cc12 | -88.3 |  | -87.4 | -92.6 | 24.1 µM (active)
CC(C)Cn1c(=O)c2ccccc2n2c(CCC(=O)N3CCC(Cc4ccccc4)CC3)nnc12 | -2.5 | 0.755% | -56.6 | -9.36 | 

SMILES | activity [1] [%] | activity change, negative = inhibition [2] | activity [3] [%] | activity [4] [%] | Potency [2]
COc1ccc(NC(=O)C(C)(C)Oc2nn(CC3CC3)c3ccc(CN4CCCC4)cc23)cc1 | 8.52 | 9.81% | 5.5 | 9.18 | 
Cc1cnc(C2CC2)n1C1CCCN(Cc2ccccc2)C1 (stereo not given) | 3.04 | 5.24% | -1.39 | 0.832 | 
Cc1cnc(CCNC(=O)c2n[nH]c(=O)c3ccccc23)n1C1CCCCC1 | -2.57 | 5.31% | -0.405 | -2.34 | 
CC(=O)Nc1cc(-c2cc(C(=O)NCc3cccnc3)c3c(c2)N(C)CCO3)ccn1 | -17.6 | -8.39% [at 85.7 µM] | -4.98 | -28.5 | 
c1ccc(CN2CCNc3cnc(Nc4ccc(N5CCOCC5)cc4)cc3C2)cc1 | -14.6 | -9.27% [at 85.7 µM] | -15 | -10.3 | 
O=C(Nc1ccc2ncnc(N3CCCCC3)c2c1)C1CCCCC1 | -75.6 |  | -81.1 | -86.5 | 19.2 µM (active)
Fc1cccc(-c2nnn3c2nc(NCCc2ccccc2)c2ccccc23)c1 | -4.7 | -1.64% | -12.6 | -9.28 | 
CC1CCCCN1CCNC(=O)Cn1ccc2cc(S(=O)(=O)N3CCCCC3)ccc21 (stereo not given) | 0.614 | 0% | -0.249 | -1.89 | 
Cc1cc(NS(=O)(=O)c2ccc3[nH]c(=O)[nH]c3c2)ccc1Br | 1.24 | 0.289% | -14.5 | -63.7 | 
CC(C)OCCCn1c(=O)c2ccccc2n2c(CCC(=O)N3CCN(c4cccc(Cl)c4)CC3)nnc12 | 0.543 | 0% | -39.1 | -4.41 | 
COCc1nc2nc(-c3ccccc3)c(-c3ccc(O)c(F)c3)cc2n1C | -38 |  | -53 | -59.9 | 39.3 µM (active)
CN1CCC(N2C[C@@H]3C[C@H]2C(=O)N(CC2CC2)c2ccccc2O3)CC1 | 4.01 | 2.68% [at 85.7 µM] | -1.59 | 3.64 | 
CC(C)Cn1c(=O)c2ccccc2n2c(CCC(=O)N3CCN(c4cccc(Cl)c4)CC3)nnc12 | -1.89 | 1.7% | -35.8 | -10.3 | 
Cc1cccc(N2CCN(C(=O)c3ccc4c(=O)[nH]c5c(C(=O)NC(C)C)sc(=S)n5c4c3)CC2)c1C | -37.2 | 0.0257% | -76.7 | -28.7 | 
COc1ccc(-c2cc(-c3cnn(C)c3)cn3cncc23)cn1 | -23.7 | -6.32% [at 85.7 µM] | -36.8 | -7.46 | 
CCOc1ccccc1CN1CCC(Cc2nc(-c3cccnc3)n[nH]2)C1 (stereo not given) | 2.59 | 0.265% | -34.4 | -0.0084 | 
Cc1c(OCc2ccc(C(=O)O)o2)ccc2c(-c3ccccc3)cc(=O)oc12 | -33.2 |  | -34.7 | -33.9 | 24.1 µM (active)
Cc1cnc(C2CC2)n1C1CCN(S(=O)(=O)c2ccc3c(c2)OCCO3)CC1 | -0.0283 | -2.25% | -30.4 | -0.889 | 
CCN(CC)CCNC(=O)CCCc1nnc2n3nc(-c4ccccc4)nc3c3ccccc3n12 | -2.75 | 0.717% | -0.56 | -1.77 | 
COc1cccc(CN2C(=O)c3nc4ccccc4n3CC2(C)C(=O)NC2CCC(C)CC2)c1 (stereo not given) | -5 | 0.902% | -42.5 | -8.56 | 
